KinaseGlo FLuc = Counterscreen for Luciferase (Kinase-Glo TM) Inhibition; Luciferin 4-monooxygenase (Photuris pensylvanica), Q27757; Kinase-Glo luciferase, ATP luminescence, 8 min; Potency, µM (highest dose often 38.3 µM), inactives show at the top dose activity change, negative = inhibition, usual class: inhibitors; 200,000 tested, 0.28% active; AID 1379, 2008; note: nearly all actives have a fitted effect of over 60% in size
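Inhibition of Kinase-Glo luciferase light generation was assessed at 10 uM ATP in pH 7.2 imidazole buffer, with luminescence measured after eight minutes at ambient temperature.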
Gal4-VP16 FLuc = VP16 counterscreen qHTS for inhibitors of ROR gamma transcriptional activity | Drosophila S2 Gal4-VP16 UAS-luciferase, luminescence, 20 h | 310,000 tested, 3.5% active | AID 2546, 2010 | Potency, µM (highest dose often 53.6 µM), for the others: at the highest dose activity, negative = inhibition, hits mostly inhibitors;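 note: Gal4-VP16 expression switched on by copper sulfate through the metallothionein promoter; nearly all actives have a fitted effect of over 50% in size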
RORgamma inh = qHTS for inhibitors of ROR gamma transcriptional activity; Nuclear receptor ROR-gamma (Mus musculus), P51450; Drosophila S2 Gal4-RORgamma UAS-luciferase reporter, 20 h; Potency, µM (highest dose often 53.6 µM), inactives show at the highest dose activity change, negative = inhibition, actives largely listed as inhibitors; 310,000 tested, 5.4% active; note: nearly all actives have a fitted effect of over 60% in size
Target sequence (P51450 whole entry, looked up, the tested form may be a part): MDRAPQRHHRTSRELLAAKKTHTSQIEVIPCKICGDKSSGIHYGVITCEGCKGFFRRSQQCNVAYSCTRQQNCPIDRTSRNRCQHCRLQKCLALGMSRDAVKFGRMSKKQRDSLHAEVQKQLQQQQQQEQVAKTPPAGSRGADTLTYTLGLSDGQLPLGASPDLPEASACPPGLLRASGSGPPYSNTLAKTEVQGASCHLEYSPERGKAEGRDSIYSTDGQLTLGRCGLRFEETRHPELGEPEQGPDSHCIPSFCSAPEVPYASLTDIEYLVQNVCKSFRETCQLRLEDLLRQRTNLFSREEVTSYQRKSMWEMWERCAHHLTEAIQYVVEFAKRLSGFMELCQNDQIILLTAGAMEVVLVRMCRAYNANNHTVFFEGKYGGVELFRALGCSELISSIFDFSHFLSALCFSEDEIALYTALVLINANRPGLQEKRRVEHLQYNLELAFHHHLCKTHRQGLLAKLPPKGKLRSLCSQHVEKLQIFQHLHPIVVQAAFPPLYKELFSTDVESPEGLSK
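Drosophila S2 cells stably expressing Gal4-DBD/mouse RORγ fusion under metallothionein promoter plus UAS-luciferase; compound 1 h, then 700 uM CuSO4 induction for 20 h at ambient temperature; inhibition read as reduced luminescence.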
Active calls of the source: *; ? = inconclusive; nt = no result given; [ ] = another dose, or the depositor's remark. Rows were chosen to be rich in hits. Some 6.2% of all compounds tested hit in one or more screens of this group. Calls come from the whole dose curve; as a rule, active = well fitted curve in the direction sought with a large enough effect; inconclusive = small, poorly fitted or top-dose-only effect, or another doubt; inactive = no such curve, though single readings can be large; an effect the other way counts as inactive or inconclusive. % is set by controls: 0 for no effect and ±100 for the full control effect; potency is the fitted concentration of half-maximal effect.

SMILES | KinaseGlo FLuc | Gal4-VP16 FLuc | RORgamma inh
O=C(COc1ccccc1Br)NC1CCCC1 | 3.2% | 17.1% | 10.4%
C=CCn1c(SCC(=O)Nc2ccc(OC)cc2)nc2c([nH]c3ccccc32)c1=O | nt | 0.6% | 4.3%
CC(C)(C)C1(O)CC(C(F)(F)F)=NN1C(=O)CCc1ccccc1 (configuration not stated) | -3.3% | -23.0% | -26.1%
Cc1ccc(N=Cc2c(O)ccc3ccccc23)cc1F | -1.7% | ? | 5.01µM*
O=C(Cn1c(=O)n(-c2ccccc2)c(=O)c2sccc21)NCc1ccccc1 | 1.4% | -3.0% | 9.4%
CC(=O)NCc1ccc(C(=O)CSc2nnc(-c3ccncc3)n2Cc2ccccc2)o1 | -2.1% | -7.8% | -14.7%
c1ccc(-c2ccc(OCCN3CCCC3)cc2)cc1 | nt | -5.5% | 0.7%
COC(=O)c1ccc(-c2noc(CN(C)CCC3CCCCO3)n2)cc1 (configuration not stated) | -3.5% | 5.62µM* | 5.62µM*
Cc1ccc(Cl)cc1NC(=O)CCS(=O)(=O)c1cccc2nonc12 | nt | 1.6% | 34.3%
COc1ccc(-c2noc(CCCC(=O)Nc3ccc(C(N)=O)cc3)n2)cc1 | 0.0% | 2.51µM* | 1.58µM*
CCN(CC)CCn1c(NC(=O)c2ccccc2O)nc2ccccc21 | nt | 5.01µM* | 2.51µM*
Cc1ccc(OCC(=O)NNC(=S)NC(=O)c2cccs2)c(C)c1 | nt | 11.2µM* | 10µM*
Cc1cc(O)c(C(C)C)cc1N=Cc1ccccc1O | -2.1%[7.66 µM] | ? | -81.6%
Fc1ccc(Cn2nnnc2CN2CCc3ccccc3C2)cc1 | -5.2% | -27.0% | -17.9%
CCc1cc2c(Nc3ccc(O)cc3)nc(C)nc2s1 | nt | -11.3% | 12.6%
CCCS(=O)(=O)c1ccc(COC(=O)Cc2ccc([N+](=O)[O-])cc2)cc1 | nt | -1.4% | -1.0%
Cc1[nH]c(C)c(Cl)c(=O)c1Cl | -0.5% | -5.0% | 3.9%
Cc1c(C(=O)N(C)C)sc2nc(-c3ccccn3)[nH]c(=O)c12 | -2.2% | -13.3% | ?
CC(C)(C)OC(=O)N[C@@H](Cc1ccccc1)c1nnc(S(=O)(=O)Cc2cccc(F)c2)o1 | 6.0% | 4.47µM* | 4.47µM*
Cc1cccc(NC(=O)CSc2nnc(NC(=O)c3ccco3)s2)c1 | -1.6% | 27.2% | 17.4%
Nc1nnc(SCC(=O)N2CCc3ccccc3C2)s1 | 0.3% | -4.9% | 19.9%
C=C(C)COc1ccc(-c2[nH]ncc2-c2ccccc2OC)c(O)c1 | -1.0% | 12.6µM* | 8.91µM*
Cn1cc([C@@H]2C[C@H]3CN(Cc4cccc(Cl)c4)C(=O)[C@]34CCCN24)c2ccccc21 | nt | 3.7% | -4.7%
CCOC(=O)CNC(=O)c1ccc(C)cc1 | -7.7% | -2.9% | 43.3%
O=C(Nc1ccccc1-c1ccccc1)c1ccc(=O)[nH]n1 | nt | 8.5% | 35.6%
SMILES | KinaseGlo FLuc | Gal4-VP16 FLuc | RORgamma inh
COc1cccc(Cn2c(=O)c(-c3ccc(F)cc3)nc3cnc(OC)nc32)c1 | nt | 8.2% | -14.1%
Cn1c2ccccc2c(=O)c2cc(C#Cc3ccsc3)ccc21 | nt | 18.4% | 13.9%
O=C(Nc1ccc(F)cc1)c1cncs1 | nt | 2.2% | -21.1%
Cc1ccc(C(=O)NC2CCCc3c2cnn3-c2ccc(F)cc2F)cn1 (configuration not stated) | nt | 2.82µM* | ?
Cc1cc(N/N=C/c2ccc(N(C)C)cc2)c2ccccc2n1 | nt | ? | 15.8µM*
N#Cc1ccc(C2=NC(C(F)(F)F)(C(F)(F)F)c3c(n(Cc4ccco4)c(=O)[nH]c3=O)N2)cc1 | 6.9% | ? | 12.6µM*
CCN(CC(=O)Nc1ccc(N2CCOCC2)cc1)C(=O)COc1ccccc1OC | -0.1% | -3.7% | 13.3%
Cc1ccnc(NC(c2ccsc2)c2ccc3ccc(C)nc3c2O)c1 (configuration not stated) | -0.3% | ? | 5.01µM*
FC(F)(F)c1cc(Sc2ccccc2)nc(-c2ccccn2)n1 | -3.1% | ? | 11.2µM*
CCOc1cc(/C=C(\C#N)c2[nH]nc(N)c2C#N)ccc1O | -7.8% | ? | 20.1%
